From PubChem BioAssay (EPA / NIEHS)
Records with an inconclusive call do not appear. Active and inactive are the calls of the source. Rule for the calls, unless noted: active = hit-call score of the fitted dose curve at least 0.9, where 1 is the maximum; inconclusive = response in the unintended direction; inactive = score below 0.9.

How the values were obtained:
[1] = ATG_TAL_CIS: Attagene CIS-FACTORIAL HepG2 Assay for human TAL Basal Promoter (AID 2282966; active = hit-call score of the fitted dose curve at least 0.9, where 1 is the maximum; inactive = score below 0.9;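 note: background control endpoint measuring basal TAL promoter reporter mRNA not a specific factor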); details: HepG2 Attagene cis-factorial TAL promoter reporter; actives raise or lower the signal
How it was run: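 After 24 hours of chemical exposure, transfected HepG2 cells yielded RNA that was converted to 6-FAM-labelled, HpaI-digested reporter fragments for capillary electrophoresis. Values derive from bidirectional fitting against DMSO controls.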

[2] = ATG_TGFb_CIS: Attagene CIS-FACTORIAL HepG2 Assay for human Transforming Growth Factor (TGF) (AID 2282967; active = hit-call score of the fitted dose curve at least 0.9, where 1 is the maximum; inactive = score below 0.9); details: HepG2 Attagene CIS TGFb reporter, mRNA transcription; actives raise or lower the signal
How it was run: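 Multiplexed cis-reporter HepG2 system, 24 h treatment; mRNA induction read by fluorescence after RT-PCR and CE; DMSO negative control, bidirectional curve fitting.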

[3] = ATG_VDRE_CIS: Attagene CIS-FACTORIAL HepG2 Assay for human Vitamin D Receptor Element (VDRE) (AID 2282968; active = hit-call score of the fitted dose curve at least 0.9, where 1 is the maximum; inactive = score below 0.9); details: HepG2 VDRE cis-reporter transcription, actives raise or lower the signal
How it was run: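 Compounds were applied for 24 h to HepG2 cells transfected with promoter-regulated reporter units. Total RNA was reverse-transcribed, and reporter amplicons were fluorescently labelled and sized by capillary electrophoresis.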

[4] = target: X-box-binding protein 1 (Homo sapiens) (UniProt P17861); test: ATG_Xbp1_CIS: Attagene CIS-FACTORIAL HepG2 Assay for human X-box Binding Protein 1 (XBP1) (AID 2282972; active = hit-call score of the fitted dose curve at least 0.9, where 1 is the maximum; inactive = score below 0.9); details: HepG2 XBP1 cis-element reporter, Attagene multiplex; actives raise or lower the signal
Sequence of X-box-binding protein 1 (Homo sapiens) (P17861 whole entry, looked up): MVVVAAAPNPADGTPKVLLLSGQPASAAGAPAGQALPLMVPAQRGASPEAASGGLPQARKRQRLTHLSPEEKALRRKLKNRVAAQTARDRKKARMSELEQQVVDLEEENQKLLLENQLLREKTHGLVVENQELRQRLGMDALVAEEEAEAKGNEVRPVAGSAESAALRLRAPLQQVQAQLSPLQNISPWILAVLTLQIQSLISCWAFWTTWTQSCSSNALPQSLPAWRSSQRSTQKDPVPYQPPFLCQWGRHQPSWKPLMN
How it was run: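 Human hepatoma HepG2, cis-element reporter system, 24 h treatment; mRNA quantified by RT-PCR/CE fluorescence; fit relative to DMSO.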

[5] = ATG_GAL4_TRANS: Attagene TRANS-FACTORIAL HepG2 Assay for GAL4 (Internal Marker) (AID 2282976); details: HepG2 Attagene TRANS GAL4 internal marker reporter
How it was run: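 First, HepG2 cells were transfected with reporter units under GAL4-UAS control. Next, they were treated with chemical for 24 h. Finally, RNA was reverse-transcribed, PCR-amplified, FAM-labelled and resolved by capillary electrophoresis, with induction scored against DMSO.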

[6] = target: Glucocorticoid receptor (Homo sapiens) (UniProt P04150); test: ATG_GR_TRANS: Attagene TRANS-FACTORIAL HepG2 Assay for human Glucocorticoid Receptor (GR) (AID 2282978); details: HepG2 Attagene TRANS GR reporter, mRNA transcription;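 note: activators score as hits since higher reporter transcript over DMSO is fitted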
Sequence of Glucocorticoid receptor (Homo sapiens) (P04150 whole entry, looked up): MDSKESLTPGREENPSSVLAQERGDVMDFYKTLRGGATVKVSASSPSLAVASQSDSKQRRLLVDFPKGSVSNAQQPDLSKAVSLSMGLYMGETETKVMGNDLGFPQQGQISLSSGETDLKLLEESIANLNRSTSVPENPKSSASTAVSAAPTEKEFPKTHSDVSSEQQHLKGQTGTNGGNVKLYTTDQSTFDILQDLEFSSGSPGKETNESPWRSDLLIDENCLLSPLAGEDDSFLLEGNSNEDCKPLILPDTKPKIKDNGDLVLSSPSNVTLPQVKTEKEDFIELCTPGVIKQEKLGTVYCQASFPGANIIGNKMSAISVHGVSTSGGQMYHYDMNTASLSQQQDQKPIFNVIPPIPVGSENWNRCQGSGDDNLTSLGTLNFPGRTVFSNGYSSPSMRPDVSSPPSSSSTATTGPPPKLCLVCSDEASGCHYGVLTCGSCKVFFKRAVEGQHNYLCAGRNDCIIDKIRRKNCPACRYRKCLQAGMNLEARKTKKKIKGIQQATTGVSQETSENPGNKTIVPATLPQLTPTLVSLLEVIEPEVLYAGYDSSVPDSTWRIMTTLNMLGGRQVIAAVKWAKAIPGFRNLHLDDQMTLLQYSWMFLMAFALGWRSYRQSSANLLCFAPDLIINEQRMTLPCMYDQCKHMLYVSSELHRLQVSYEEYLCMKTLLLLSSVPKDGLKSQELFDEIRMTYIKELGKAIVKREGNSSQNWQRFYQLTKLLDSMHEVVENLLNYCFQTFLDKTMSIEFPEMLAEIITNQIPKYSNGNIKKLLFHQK
How it was run: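 Multiplexed TRANS reporter system, HepG2; 24 h exposure; RNA → oligo(dT) RT → reporter-specific PCR → 6-FAM primer extension → HpaI cut → CE fluorescence. Gain-of-signal vs DMSO.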

[7] = target: Bile acid receptor (Homo sapiens) (UniProt Q96RI1); test: ATG_FXR_TRANS: Attagene TRANS-FACTORIAL HepG2 Assay for Farnesoid X Receptor (FXR) (AID 2282979); details: HepG2 Attagene TRANS FXR-GAL4 reporter transcription;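 note: hits raise reporter mRNA above DMSO so AC50 marks FXR activation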
Sequence of Bile acid receptor (Homo sapiens) (Q96RI1 whole entry, looked up, the tested form may be a part): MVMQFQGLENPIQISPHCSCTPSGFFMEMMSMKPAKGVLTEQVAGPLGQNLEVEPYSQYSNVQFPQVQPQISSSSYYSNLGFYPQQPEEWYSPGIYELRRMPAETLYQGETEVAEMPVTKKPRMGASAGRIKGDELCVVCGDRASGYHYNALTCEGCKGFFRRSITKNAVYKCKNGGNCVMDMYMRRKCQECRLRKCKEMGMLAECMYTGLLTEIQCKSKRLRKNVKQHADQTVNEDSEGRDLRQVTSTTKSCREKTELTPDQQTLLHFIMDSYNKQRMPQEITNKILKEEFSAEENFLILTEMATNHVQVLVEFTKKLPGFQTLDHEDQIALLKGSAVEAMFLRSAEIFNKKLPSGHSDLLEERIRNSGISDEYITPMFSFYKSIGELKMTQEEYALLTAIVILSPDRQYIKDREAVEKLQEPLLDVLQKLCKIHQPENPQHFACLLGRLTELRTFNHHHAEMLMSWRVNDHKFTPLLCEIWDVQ
How it was run: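 Transient transfection of HepG2 with multiplexed GAL4-UAS reporter units; exogenous FXR-GAL4 chimera. Dose 24 h → TriZol RNA → oligo(dT) RT → PCR, 6-FAM primer extension, HpaI cut → CE. Gain vs DMSO.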

[8] = target: Oxysterols receptor LXR-alpha (Homo sapiens) (UniProt Q13133); test: ATG_LXRa_TRANS: Attagene TRANS-FACTORIAL HepG2 Assay for human Liver X Receptor alpha (LXRa) (AID 2282980); details: HepG2 Attagene TRANS reporter, LXRa transactivation
Sequence of Oxysterols receptor LXR-alpha (Homo sapiens) (Q13133 whole entry, looked up, the tested form may be a part): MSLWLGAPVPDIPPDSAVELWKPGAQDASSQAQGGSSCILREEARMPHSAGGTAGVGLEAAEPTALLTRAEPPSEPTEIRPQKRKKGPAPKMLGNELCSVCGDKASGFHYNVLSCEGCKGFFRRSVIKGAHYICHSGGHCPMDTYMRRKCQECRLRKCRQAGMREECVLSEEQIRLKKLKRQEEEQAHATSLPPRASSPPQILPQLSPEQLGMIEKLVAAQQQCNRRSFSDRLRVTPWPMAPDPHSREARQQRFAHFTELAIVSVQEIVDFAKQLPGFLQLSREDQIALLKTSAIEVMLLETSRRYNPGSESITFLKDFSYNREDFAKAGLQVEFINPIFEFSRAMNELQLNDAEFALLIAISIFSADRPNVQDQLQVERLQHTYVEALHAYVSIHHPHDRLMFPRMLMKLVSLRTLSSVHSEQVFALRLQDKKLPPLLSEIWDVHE
How it was run: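 Transfect HepG2 with GAL4-UAS multiplex reporter constructs (TRANS format, chimeric receptor-GAL4); treat 24 h; extract RNA, reverse-transcribe, PCR-amplify, FAM-label, HpaI-digest; resolve fragments by capillary electrophoresis. Upward response vs DMSO.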

[9] = target: Oxysterols receptor LXR-beta (Homo sapiens) (UniProt P55055); test: ATG_LXRb_TRANS: Attagene TRANS-FACTORIAL HepG2 Assay for human Liver X Receptor beta (LXRb) (AID 2282981); details: HepG2 Attagene TRANS GAL4-LXRb reporter, mRNA
Sequence of Oxysterols receptor LXR-beta (Homo sapiens) (P55055 whole entry, looked up, the tested form may be a part): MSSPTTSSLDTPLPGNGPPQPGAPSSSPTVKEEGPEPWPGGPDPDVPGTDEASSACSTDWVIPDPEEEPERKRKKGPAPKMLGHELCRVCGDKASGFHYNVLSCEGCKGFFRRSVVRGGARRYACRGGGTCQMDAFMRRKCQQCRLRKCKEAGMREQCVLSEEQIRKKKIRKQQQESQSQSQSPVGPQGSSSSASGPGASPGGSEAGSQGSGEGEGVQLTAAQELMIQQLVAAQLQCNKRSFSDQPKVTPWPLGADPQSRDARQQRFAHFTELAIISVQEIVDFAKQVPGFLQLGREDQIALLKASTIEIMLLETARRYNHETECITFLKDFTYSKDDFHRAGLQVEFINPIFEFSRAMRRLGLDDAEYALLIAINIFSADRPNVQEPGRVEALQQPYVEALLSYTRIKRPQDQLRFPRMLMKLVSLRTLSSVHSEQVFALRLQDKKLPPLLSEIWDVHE
How it was run: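 Multiplexed reporter assay, HepG2, 24 h dosing. Fluorescence of labelled RT-PCR products after capillary electrophoresis gives transcript level; positive fitting direction relative to DMSO.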

[10] = target: Hepatocyte nuclear factor 4-alpha (Homo sapiens) (UniProt P41235); test: ATG_HNF4a_TRANS: Attagene TRANS-FACTORIAL HepG2 Assay for human Hepatocyte Nuclear Factor 4 alpha (HNF4a) (AID 2282982); details: HepG2 HNF4a transactivation reporter, mRNA readout
Sequence of Hepatocyte nuclear factor 4-alpha (Homo sapiens) (P41235 whole entry, looked up, the tested form may be a part): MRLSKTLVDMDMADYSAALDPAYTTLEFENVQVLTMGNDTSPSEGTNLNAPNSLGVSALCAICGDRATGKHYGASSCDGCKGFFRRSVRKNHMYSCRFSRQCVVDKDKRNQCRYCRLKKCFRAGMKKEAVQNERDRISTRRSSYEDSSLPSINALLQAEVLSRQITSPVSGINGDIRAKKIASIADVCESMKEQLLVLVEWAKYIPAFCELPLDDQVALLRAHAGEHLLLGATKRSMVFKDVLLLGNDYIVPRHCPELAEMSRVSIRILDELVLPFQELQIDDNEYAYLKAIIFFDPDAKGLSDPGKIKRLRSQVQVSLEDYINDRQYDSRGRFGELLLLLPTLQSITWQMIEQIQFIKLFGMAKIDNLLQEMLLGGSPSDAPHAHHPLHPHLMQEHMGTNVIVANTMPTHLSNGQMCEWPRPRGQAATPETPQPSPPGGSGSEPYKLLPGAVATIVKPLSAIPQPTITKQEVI
How it was run: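 Endpoint reflects transcriptional activation of a GAL4-UAS reporter by an HNF4a-GAL4 chimera in transfected HepG2 cells, 24 h post-dosing. Fluorescence from RT-PCR products separated by capillary electrophoresis; DMSO baseline.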

[11] = ATG_M_06_TRANS: Attagene TRANS-FACTORIAL HepG2 Assay for M06 Transcription Factor (Internal Marker) (AID 2282983); details: HepG2 Attagene TRANS M06 internal marker reporter
How it was run: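 Background control endpoint: reporter mRNA from transiently transfected HepG2 after 24 h dosing, detected by RT-PCR with capillary electrophoresis fluorescence. Analysed for gain versus DMSO.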

[12] = ATG_M_32_TRANS: Attagene TRANS-FACTORIAL HepG2 Assay for M32 Transcription Factor (Internal Marker) (AID 2282984); details: HepG2 Attagene TRANS M32 internal marker reporter;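 note: transcript level of a background control reporter unit measured by RT-PCR and capillary electrophoresis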
How it was run: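 Internal-marker readout from a multiplexed transcription reporter panel. HepG2 cells were transfected with GAL4-UAS reporter units, treated 24 hours, and reporter transcript levels determined by fluorescence after RT-PCR and capillary separation.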

[13] = target: Nuclear receptor subfamily 4 group A member 2 (Homo sapiens) (UniProt P43354); test: ATG_NURR1_TRANS: Attagene TRANS-FACTORIAL HepG2 Assay for human Nuclear Receptor Related Protein 1 (NURR1) (AID 2282985); details: HepG2 Attagene TRANS reporter, mRNA readout
Sequence of Nuclear receptor subfamily 4 group A member 2 (Homo sapiens) (P43354 whole entry, looked up): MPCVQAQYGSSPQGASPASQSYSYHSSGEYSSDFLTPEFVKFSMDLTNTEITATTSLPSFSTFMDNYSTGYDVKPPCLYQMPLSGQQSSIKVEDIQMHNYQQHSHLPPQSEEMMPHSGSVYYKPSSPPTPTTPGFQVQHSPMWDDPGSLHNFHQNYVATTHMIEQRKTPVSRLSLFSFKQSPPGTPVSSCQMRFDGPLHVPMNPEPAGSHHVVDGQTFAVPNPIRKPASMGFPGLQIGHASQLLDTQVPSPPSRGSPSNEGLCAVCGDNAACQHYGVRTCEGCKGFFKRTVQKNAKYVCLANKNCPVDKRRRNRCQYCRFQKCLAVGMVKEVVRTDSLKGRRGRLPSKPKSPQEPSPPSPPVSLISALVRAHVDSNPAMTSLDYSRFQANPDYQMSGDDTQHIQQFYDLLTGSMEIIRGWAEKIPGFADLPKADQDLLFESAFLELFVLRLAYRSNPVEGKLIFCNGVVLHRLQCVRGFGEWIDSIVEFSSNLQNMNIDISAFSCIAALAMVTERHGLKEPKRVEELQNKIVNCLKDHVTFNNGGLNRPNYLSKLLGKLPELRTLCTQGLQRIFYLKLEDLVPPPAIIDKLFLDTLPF
How it was run: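 Endpoint: reporter mRNA increase relative to DMSO. HepG2 cells transfected with reporter units, treated 24 h; RNA processed by RT-PCR, labelling, HpaI digestion and capillary electrophoresis.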

[14] = target: Transcriptional activator Myb (Homo sapiens) (UniProt P10242); test: ATG_Myb_CIS: Attagene CIS-FACTORIAL HepG2 Assay for human Myeloblastosis (Myb) Proto-Oncogene Transcription Factor (AID 2282986; active = hit-call score of the fitted dose curve at least 0.9, where 1 is the maximum; inactive = score below 0.9); details: HepG2 Attagene CIS-FACTORIAL Myb reporter transcription; actives raise or lower the signal
Sequence of Transcriptional activator Myb (Homo sapiens) (P10242 whole entry, looked up): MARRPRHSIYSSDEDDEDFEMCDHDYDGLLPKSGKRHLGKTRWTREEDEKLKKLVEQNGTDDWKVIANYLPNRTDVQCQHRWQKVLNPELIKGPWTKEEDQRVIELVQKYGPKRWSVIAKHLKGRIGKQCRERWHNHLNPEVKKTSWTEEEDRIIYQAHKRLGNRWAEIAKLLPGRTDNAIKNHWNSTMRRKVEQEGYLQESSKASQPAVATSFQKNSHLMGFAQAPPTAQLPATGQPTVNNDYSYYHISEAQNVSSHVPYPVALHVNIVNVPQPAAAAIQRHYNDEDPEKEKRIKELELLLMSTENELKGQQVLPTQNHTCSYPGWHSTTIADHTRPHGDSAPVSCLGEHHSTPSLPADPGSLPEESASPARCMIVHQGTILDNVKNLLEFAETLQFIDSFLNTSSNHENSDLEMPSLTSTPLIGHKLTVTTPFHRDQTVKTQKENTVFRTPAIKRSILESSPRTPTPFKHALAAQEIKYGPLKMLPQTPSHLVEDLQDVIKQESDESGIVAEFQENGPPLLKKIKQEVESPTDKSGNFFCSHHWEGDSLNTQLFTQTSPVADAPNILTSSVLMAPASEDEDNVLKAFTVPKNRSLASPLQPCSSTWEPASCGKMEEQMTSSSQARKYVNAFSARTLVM
How it was run: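 Endogenous transcription factor activity at a Myb-responsive cis element is reported in human liver HepG2 cells after 24 h chemical treatment. Reporter mRNA is detected by RT-PCR and capillary electrophoresis fluorescence, with DMSO as baseline.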

[15] = target: Nuclear respiratory factor 1 (Homo sapiens) (UniProt Q16656); test: ATG_NRF1_CIS: Attagene CIS-FACTORIAL HepG2 Assay for human Nuclear Respiratory Factor 1 (NRF1) Orphan Gene (AID 2282987; active = hit-call score of the fitted dose curve at least 0.9, where 1 is the maximum; inactive = score below 0.9); details: HepG2 NRF1 cis-element reporter, Attagene multiplex; actives raise or lower the signal
Sequence of Nuclear respiratory factor 1 (Homo sapiens) (Q16656 whole entry, looked up): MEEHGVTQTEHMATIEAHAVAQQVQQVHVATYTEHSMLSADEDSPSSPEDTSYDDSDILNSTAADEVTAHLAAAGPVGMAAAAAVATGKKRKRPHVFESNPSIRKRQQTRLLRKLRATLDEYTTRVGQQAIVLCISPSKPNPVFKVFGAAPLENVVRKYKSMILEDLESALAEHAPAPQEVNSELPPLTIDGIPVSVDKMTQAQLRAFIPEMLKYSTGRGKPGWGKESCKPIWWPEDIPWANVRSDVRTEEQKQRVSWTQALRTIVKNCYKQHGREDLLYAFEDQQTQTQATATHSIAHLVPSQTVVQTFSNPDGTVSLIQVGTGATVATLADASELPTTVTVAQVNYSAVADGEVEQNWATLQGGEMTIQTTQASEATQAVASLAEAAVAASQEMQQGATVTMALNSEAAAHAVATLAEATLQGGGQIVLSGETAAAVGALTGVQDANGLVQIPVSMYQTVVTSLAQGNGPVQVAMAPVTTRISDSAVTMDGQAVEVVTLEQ
How it was run: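 Human hepatoma HepG2 cells carrying transfected promoter-regulated reporter units were incubated with test chemicals for 24 h. Reporter transcripts were measured by RT-PCR plus capillary electrophoresis, and endpoints derived by bidirectional fitting with DMSO as baseline.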

[16] = ATG_M_19_TRANS: Attagene TRANS-FACTORIAL HepG2 Assay for M19 Transcription Factor (Internal Marker) (AID 2282974); details: HepG2 Attagene TRANS-FACTORIAL M19 internal marker reporter
How it was run: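 After transfection of HepG2 with GAL4-UAS-driven reporter constructs, cells are dosed for 24 h. Total RNA is reverse-transcribed, reporter sequences PCR-amplified and labelled, then HpaI-digested and sized by capillary electrophoresis.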

Row | Compound | outcome [1] | outcome [2] | outcome [3] | outcome [4] | outcome [5] | outcome [6] | outcome [7] | outcome [8] | outcome [9] | outcome [10] | outcome [11] | outcome [12] | outcome [13] | outcome [14] | outcome [15] | outcome [16] | AC50 [1] | AC50 [3] | AC50 [4]
1 | Cc1ccc(C2OC[C@@H]3OC(c4ccc(C)cc4)O[C@H]([C@H](O)CO)[C@@H]3O2)cc1 (stereo partly specified) | inactive | inactive | inactive | inactive | inactive | inactive | inactive | inactive | inactive | inactive | inactive | inactive | inactive | inactive | inactive | – | – | – | –
2 | CCCCCCCCO[C@@H]1O[C@H](CO)[C@@H](O)[C@H](O)[C@H]1O | inactive | inactive | inactive | inactive | inactive | inactive | inactive | – | inactive | inactive | – | inactive | inactive | – | inactive | – | – | – | –
3 | CC1(C)S[C@@H]2[C@H](NC(=O)COc3ccccc3)C(=O)N2[C@H]1C(=O)O | inactive | inactive | inactive | inactive | – | inactive | – | inactive | – | inactive | – | – | – | inactive | inactive | inactive | – | – | –
4 | O=C(O)CC(C(=O)O)C(CC(=O)O)C(=O)O (stereo unspecified) | inactive | inactive | inactive | inactive | – | inactive | inactive | – | inactive | – | inactive | inactive | – | – | inactive | inactive | – | – | –
5 | c1cc(C(c2ccc(OCC3CO3)cc2)C(c2ccc(OCC3CO3)cc2)c2ccc(OCC3CO3)cc2)ccc1OCC1CO1 (stereo unspecified) | – | inactive | – | – | inactive | inactive | – | – | – | – | inactive | inactive | – | inactive | inactive | inactive | 44.8 µM (active) | 17 µM (active) | 22.9 µM (active)
6 | O=C1OC(=O)c2cc(Oc3ccc4c(c3)C(=O)OC4=O)ccc21 | inactive | inactive | inactive | inactive | inactive | – | inactive | – | inactive | inactive | inactive | – | – | inactive | inactive | – | – | – | –
7 | C=COCCCC | inactive | inactive | inactive | inactive | inactive | – | inactive | – | inactive | – | – | – | – | inactive | inactive | – | – | – | –
8 | C=C[Si](C)(C)O[Si](C)(C)C=C | inactive | inactive | inactive | inactive | inactive | inactive | – | inactive | inactive | inactive | inactive | inactive | inactive | inactive | inactive | inactive | – | – | –
9 | FC(F)=C(F)OC(F)(F)C(F)(F)C(F)(F)F | inactive | inactive | inactive | inactive | inactive | – | – | – | inactive | – | – | – | inactive | inactive | inactive | inactive | – | – | –
10 | Cc1ccccc1C | inactive | inactive | inactive | inactive | inactive | – | – | inactive | inactive | – | inactive | inactive | inactive | inactive | inactive | – | – | – | –
